Screening data: PubChem, National Center for Advancing Translational Sciences (NCATS)
The entries come from a sample that favours hits as a whole.
NS1 function inh – inhibitors of influenza NS1 protein function; Potency, µM (top dose mostly 46.1 µM), for the others: at the top dose activity, positive = more growth; 270,000 tested, 0.4% active; calls by dose curve; further: potency means the concentration at half of the fitted maximal effect; actives are rising curves; nearly all actives have a fitted effect of over 50% in size
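Recovery from NS1-induced slow growth read by OD600 in budding yeast switched to galactose assay medium (pH 6.0, -URA) at 1:100 dilution. Compound 23 nl per well; the matching strain lacking NS1 serves as control.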
AmpC inh detg – inhibitors of E. coli AmpC beta-lactamase with detergent. AID 485294. Potency, µM (titrated, usually from 114 µM), for inactives: at the top dose activity change, negative = inhibition, actives largely listed as inhibitors. P00811. 370,000 tested, 0.041% active. AmpC hydrolysis of nitrocefin, absorbance 480 nm, 0.01% Triton;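 further: potency means the concentration at half of the fitted maximal effect; 0% = no-compound wells and -100% = no-enzyme wells; nearly all actives have a fitted effect of over 25% in size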
Target sequence (P00811 whole entry, looked up): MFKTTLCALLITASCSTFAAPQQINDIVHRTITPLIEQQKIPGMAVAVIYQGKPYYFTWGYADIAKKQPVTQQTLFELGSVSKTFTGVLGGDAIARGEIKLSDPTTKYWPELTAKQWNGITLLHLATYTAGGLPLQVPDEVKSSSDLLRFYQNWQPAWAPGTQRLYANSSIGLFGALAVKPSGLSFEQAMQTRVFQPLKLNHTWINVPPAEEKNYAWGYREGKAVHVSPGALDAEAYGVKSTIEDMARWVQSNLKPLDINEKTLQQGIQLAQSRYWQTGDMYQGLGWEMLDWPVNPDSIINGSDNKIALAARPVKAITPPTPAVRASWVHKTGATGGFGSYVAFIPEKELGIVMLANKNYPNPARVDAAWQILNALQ
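AmpC (5.3 nM in the dispensed reagent) in 20 mM phosphate pH 7.0 with 0.01% (detergent screen) or 0.0001% Triton X-100 was preincubated with compounds for 15 min at room temperature. Nitrocefin was then added from an 800 uM solution, and hydrolysis was followed at 480 nm.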
CHX counter – counter-screen hit for Shiga toxin inhibitors, cycloheximide; 300,000 tested, 12% active; AID 2314; max response, %; cell reporter, cycloheximide protein synthesis inhibition counterscreen; in the data active means max response mostly above about 13%, no sharp cut-off; inactive means mostly below about 14%; further: read at 38.3 µM for the half of the compounds with a filed dose; 0% is about no effect
AmpC no deterg – blocks E. coli AmpC beta-lactamase in detergent-free assay; AmpC nitrocefin hydrolysis, absorbance 480 nm, 0.0001% Triton; Potency, µM (highest dose often 57.1 µM), inactives show at the highest dose activity change, negative = inhibition, usual class: inhibitors; 330,000 tested, 0.52% active; AID 485341;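 further: potency means the concentration at half of the fitted maximal effect; plate controls were no compound for no effect and no enzyme for full effect; nearly all actives have a fitted effect of over 20% in size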
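20 mM phosphate pH 7.0 + 0.01% (detergent screen) or 0.0001% Triton X-100; 5.3 nM AmpC reagent; cpd preinc 15 min RT; nitrocefin (800 uM stock) to start; A480 q20 s × 4 min; Activity was normalised to no-enzyme and no-compound control wells.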
Shiga toxin inh – blocks Shiga toxin action in Vero cells. inhibition, % at 38.7 µM. 290,000 tested, 9.2% active. Vero cells, Shiga toxin protein synthesis inhibition reporter; in the data active means inhibition mostly above about 28%, no sharp cut-off; inactive means mostly below about 43%; further: 0% is about no effect
The depositor's hits bear a star; ? = inconclusive; · = no result given; [ ] = remark or other dose. Unless noted, the call rests on the fitted dose curve; in most records, active means well fitted curve in the direction sought with a large enough effect; inconclusive means small, poorly fitted or top-dose-only effect, or another doubt; inactive means no such curve, though single readings can be large; an effect the other way counts as inactive or inconclusive.

SMILES	NS1 function inh	AmpC inh detg	CHX counter	AmpC no deterg	Shiga toxin inh
O=C(NCc1ccccc1)c1ccc2c(c1)OCCO2	-6%	-14%	23*	-13%	26
Cc1ccnc(NS(=O)(=O)c2cccs2)c1	7%	-9%	3	-22%	-16
Cn1c(O)c(N=NC(=S)Nc2ccccc2F)c2cc(S(=O)(=O)N3CCOCC3)ccc21	·	0%	1	-5%	2
O=C(c1cc2cc(Cl)ccc2[nH]1)N1CCCCC1	-2%	-21%	25*	-10%	27
Cc1ccc(C(=O)N/N=C/c2cccc(OC(=O)/C=C/c3ccco3)c2)cn1	-6%	6%	33*	-6%	86*
CCOC(=O)C1(Cc2cccc(F)c2)CCN(C(=O)c2ccoc2C)CC1	-2%	10%	12*	98%	10
NC(Cc1ccccc1)c1nc(-c2ccccc2)no1 (stereo unspecified)	?	5%	30*	-8%	38*
Cc1ccc2[nH]c3c(c2c1)CC/C(=C/c1ccccc1)C3=O	0%	2%	23*	-25%	32
C[C@@H]1C(=O)OC2C[C@@]34[C@H]5C[C@@H](C(C)(C)C)[C@@]36C(O)C(=O)O[C@H]6O[C@@]4(C(=O)O5)[C@]21O (stereo partly specified)	·	·	4	·	7
CCN(CC(=O)Nc1cc(Cl)cc(Cl)c1)CC(=O)NC1CCS(=O)(=O)C1 (stereo unspecified)	·	·	·	31%	·
COc1ccc(-c2nc3scc(CCNS(=O)(=O)c4ccc(F)cc4F)n3n2)cc1OC	·	0%	·	·	·
COc1cnc(SCc2ccc(Cl)cc2)nc1Cl	-73%	-15%	10	-33%	19
Nc1nc(NCc2ccco2)nc(Nc2ccc(F)cc2)c1[N+](=O)[O-]	1%	4%	-1	-14%	26
Cc1nc(NC(=O)c2cc3ccccc3o2)sc1C	-5%	-6%	37*	-28%	46
O=C(C/C=N/OCc1ccc(Cl)cc1Cl)c1ccc(Cl)cc1	-9%	-7%	4	-44%	59
O=C(c1ccco1)N1CCN(c2ncnc3c2[nH]c2ccc(Cl)cc23)CC1	2.2µM*	-15%	6	-29%	6
COc1cccc(Oc2ccc(C(F)(F)F)cc2NC(=O)CCc2nc3ccccc3c(=O)[nH]2)c1	29%	6%	43*	7%	55*
Cc1ccc(C)c(Cn2c3ccccc3c3cnn(CC(=O)NCc4ccccc4)c(=O)c32)c1	·	20%	·	·	·
O=C(Nc1nccs1)c1ccc2ccccc2n1	5%	-12%	45*	1%	120*
S=C(Nc1ccc(Br)cc1)NC1CCCC1	-16%	-11%	42*	-23%	63*
O=C(NCc1ccccc1)c1cccc(COc2cc(Cl)ccc2Cl)c1	8%	-4%	41*	-38%	118*
CC1CCN(C(=O)CCCOc2ccc(Cl)cc2)CC1	-26%	1%	33*	69%	55*
C(=N/Nc1nccs1)/c1cccnc1	·	5%	-2	-26%	22
COc1ccc(NC(=S)N2CCC(NC(=O)c3ccc(F)cc3)CC2)cc1	-14%	1%	-3	-19%	-3
COc1ccc(-c2cc(C(=O)NNC(=S)NC(=O)c3c(-c4ccccc4)noc3C)[nH]n2)cc1	3%	-2%	19*	-32%[2.29 µM]	106*
SMILES	NS1 function inh	AmpC inh detg	CHX counter	AmpC no deterg	Shiga toxin inh
COCc1nc2ccccc2n1Cc1ccc(C(C)(C)C)cc1	·	2%	·	·	·
NS(=O)(=O)c1ccc(CCNC(=O)C2CCC(Cn3c(=S)[nH]c4ccccc4c3=O)CC2)cc1 (stereo unspecified)	·	0%	5	-20%	24
COc1cc(C2NC(=O)C(C#N)=C(S)N2c2ccc(C)cc2)ccc1OC(C)C (stereo unspecified)	-49%	6%	11*	-12%	78*
COc1ccc(-c2nn3c(=O)cc(CN4CCN(C(=O)c5ccc(C(C)(C)C)cc5)CC4)nc3s2)cc1	·	0%	·	·	·
COc1ccc(CNc2ccc(C)c(C)c2)c(OC)c1OC	·	6%	24*	14%	33
COCCN1C(=O)C(CC(=O)Nc2ccccc2)SC1=Nc1ccc(OC)cc1 (stereo unspecified)	1%	?	-10	86%	-4
COC(=O)c1ccc(NC(=O)Cn2c(=O)oc3ccccc32)cc1	·	18%	·	·	·
O=C(Nc1ccc2nc3n(c(=O)c2c1)CCCCC3)c1cc([N+](=O)[O-])ccc1F	-49%	-3%	37*	-6%	32*
CN(C)CCCN(C(=O)c1ccc(S(=O)(=O)N2CCc3ccccc3C2)cc1)c1nc2c(F)cccc2s1	9%	5%	32*	104%	-6
COc1ccc(N2CCN(C(=O)CCS(=O)(=O)c3ccc4c(c3)NC(=O)C(C)S4)CC2)cc1 (stereo unspecified)	11%	-9%	-4	23%	-8
CCN(C(=O)COC(=O)/C=C/c1cnc2ccccc2n1)c1ccccc1	·	-3%	8	4%	10
